Data as given in ChEMBL document CHEMBL4513141, “CO-ADD screening of NIH (USA) - Clinical Collection” (2021).
Results with a measured potency or affinity are listed apart.

What was measured:
[1] = tested on: Klebsiella pneumoniae; details: Concentration 20 uM; ASSAY_TEST Inhibition of Bacterial Growth; detection method Absorption (OD600); MEDIA CAMHB; plate type 384well; NBS; CORNING #3640; time 18 hr
[2] = tested on: Candida albicans; details: 20 µM
[3] = tested on: Cryptococcus neoformans; details: Concentration 20 uM; ASSAY_TEST Inhibition of Fungal Growth; detection method Resazurin; Absorption (OD600-OD570); plate type 384well; NBS; CORNING #3640

SMILES	Inhibition [1]	Inhibition [2]	Inhibition [3]
CNNCc1ccc(C(=O)NC(C)C)cc1.Cl [PROCARBAZINE HYDROCHLORIDE]	8%	2.55%	-6.46%
CCN(CC)C(=O)[C@]1(c2ccccc2)C[C@@H]1CN.Cl [1R,2S-MILNACIPRAN HYDROCHLORIDE]	12.52%	0.44%	-10.1%
C[C@]12CCC(=O)C=C1CC[C@@H]1[C@@H]2[C@@H](O)C[C@@]2(C)[C@H]1CC[C@]2(O)C(=O)COC(=O)CCC(=O)O [HYDROCORTISONE HEMISUCCINATE ANHYDROUS]	-3.41%	4.59%	6.86%
O=[N+]([O-])c1cccc2cn[nH]c12 [7-NITROINDAZOLE]	13.1%	3.19%	-0.25%
CC1(C)O[C@@H]2[C@@H](CO[C@@]3(COS(N)(=O)=O)OC(C)(C)O[C@@H]23)O1 [TOPIRAMATE]	6.32%	2.83%	-6.94%
